Reference: PubChem BioAssay (NCI)
The panel holds about 83,000 compounds, 20% with a hit somewhere; the sample as a whole holds those more often.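 Note: values are percent growth. 100 is the growth of untreated cells, values between 100 and 0 indicate rising inhibition; between -100 and 0 indicates cell death.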 Values without a mark were called inactive. Active and inactive are the calls of the source. How the source made its calls: active means growth percent below 10; inactive means the rest.

Tested on: MDA-MB-468 breast
Test: NCI-60 one-dose screen, 48 h (100 = growth as untreated, 0 = no growth, -100 = all killed)
Conditions: 10 µM unless noted

Row | Compound | growth
1 | O=C1OCC2=C1C(c1cccc(F)c1)c1cc3c(cc1N2CCO)OCCO3 (stereo not given) | -8.31% (active)
2 | COC(=O)C(CSC(c1ccccc1)(c1ccccc1)c1ccccc1)NC(=O)C(CC(N)=O)NC(=O)OCc1ccccc1 (stereo not given) | -17.7% (active)
3 | CN(C)CCCC1(c2ccc(F)cc2)OCc2cc(-c3ccc(C(F)(F)F)nc3)ccc21 (stereo not given) | 73.3%
4 | O=C(O)c1ccccc1NCc1ccco1 | 95%
5 | CC(C)CSc1nc(NN)c(C#N)c(-c2ccc(F)cc2)n1 | 85.2%
6 | Cc1cccc(Oc2ccc(Nc3ncnc4ccc(NC(=O)CNCCO)cc34)cc2Cl)c1 | -21.9% (active)
7 | CC(=O)c1c(C)[nH]c(-c2nc3ccc(N4CCN(C)CC4)cc3[nH]2)c1-c1ccc(N(C)C)cc1 | 21%
8 | Cc1cc2c(cc1[N+](=O)[O-])NC(CNC(C)C)CC2 (stereo not given) | 83.3%
9 | CCCCCCCCCCCC[n+]1c(C)cc(N)c2ccccc21 | -34% (active)
10 | Cc1cc(O)c2c(c1)C(=O)C(c1c(C)cc3c(c1O)C(=O)C=CC3=O)=CC2=O | 53.2%
11 | CC[C@@H](C)/C=C(C)/C=C/C(=O)c1c(O)c(-c2ccc(O)cc2)cn(OC2CC(=O)CCC(C)OC(=O)CC2O)c1=O (stereo not given in full) | -29.9% (active)
12 | CCCc1ccnc(NS(=O)(=O)c2ccc(N)cc2)n1 | 8.05% (active)
13 | Cc1cc2nc(-c3c(N)ncc(C#N)c3-c3ccc(Cl)cc3)[nH]c2cc1C | 66%
14 | CCCCCCNC(=O)Oc1ccc(/C(=C(\C)c2ccccc2)c2ccc(OCCCN(C)C)cc2)cc1 | 95%
15 | COc1cc(Cn2c(-c3ccccc3)cc3c2-c2oncc2CC3)cc(OC)c1OC | -20.5% (active)
16 | O=c1oc2ccccc2c(Cl)c1Cl | 4.65% (active)
17 | COC1OC(COC(C)=O)C(OC(C)=O)C(OC(C)=O)C1OC(C)=O (stereo not given) | 108%
18 | Cc1ccc(Nc2nnc(-c3cc(-c4ccncc4)n(-c4ccccc4)n3)s2)cc1 | 48.7%
19 | O=C1/C(=C/c2ccc([N+](=O)[O-])cc2)Oc2ccc(O)cc21 | -63.3% (active)
20 | CC(O)/C=C/C=C/C(O)CC/C=C/C(=O)NCC(C)(C)O (stereo not given) | 102%
21 | NC(=S)N1N=C(c2ccc(Cl)cc2)CC1c1cc2ccccc2[nH]c1=O (stereo not given) | 111%
22 | CN1CCCC1c1cccnc1 (stereo not given) | 97.1%
23 | N#C/C(=C\c1ccc(Br)cc1)n1nnc2c(F)cccc21 | -10.8% (active)
24 | Cc1ccc(S(=O)(=O)N2C/C(=C\c3cc(F)cc(F)c3)C(=O)/C(=C/c3cc(F)cc(F)c3)C2)cc1 | -43.3% (active)
25 | O=C(NCc1cccc(C(F)(F)F)c1)[C@H](CCC(=O)N1CCN(C2CCCCC2)CC1)N1C(=O)[C@@H](N2C(=O)OC[C@@H]2c2ccccc2)[C@H]1/C(Cl)=C/c1ccccc1 | -5.16% (active)
